“And” between values parts separate entries of the source, which are not always exact repeats. Equal values may be shown once. Inconclusive results are not listed. Where a call stands in place of a potency, no number is given. A structure can be active in one record and inactive in another. The source made the active and inactive calls. Calls follow the shape of the full dose curve.
Test: qHTS assay to identify small molecule agonists of the NFkB signaling pathway - cell viability counter screen (AID 1159515); also: nearly all actives have a fitted effect of over 55% in size
Conditions: NFkB-bla ME-180 viability, CellTiter-Glo luminescence, 5 h; series mostly up to 61 µM; activity, negative = cytotoxic: at the top concentration
Source text: National Center for Advancing Translational Sciences [NCATS]
NIH Chemical Genomics Center [NCGC]
U.S. Environmental Protection Agency [EPA]
National Institutes of Environmental Health Sciences [NIEHS]
National Toxicology Program [NTP]
U.S. Food and Drug Administration [FDA]
Transcription factors and their stimulated target gene expression play pivotal roles across many cellular processes including responses to environmental stimuli. Proper regulation of associated pathways is critical to maintain cell health and function. Constitutive activation of transcription factor pathways has been implicated in tumors as it may block cellular functions such as apoptosis and lead to invasion and metastasis. One important transcription factor that stimulates gene expression in response to cytokines, UV radiation, and other stimuli is nuclear factor-kappa B (NFkB). To measure activation of the NFkB pathway, the CellSensor NFkB-bla ME-180 cell line (Life Technologies, Carlsbad, CA) that stably expresses beta-lactamase reporter gene under the regulation of a NF-kB response element was used. This assay allows measurement of the NFkB pathway activity induced by compounds in a ME-180 cell line. This system quantitates NF-kB activity using a FRET-based assay system where beta-lactamase expression disrupts FRET, allowing for fluorescent measurement of activity. This cell line has been used to screen the Tox21 10K compound library and to identify compounds that induce the NFkB pathway activity. The cytotoxicity of the Tox21 compound library against the NFkB-bla ME-180 cell line was tested in parallel by measuring cell viability using the CellTiter-Glo assay in the same wells.
Tox21 Assay Protocol Summary:
NFkB-bla ME-180 cells were dispensed at 2,000 cells/6 uL of assay medium per well into black wall/clear-bottom 1536-well plates using a Multidrop Combi (ThermoFisher Scientific, Waltham, MA) dispenser. After the assay plates were incubated at 37 C and 5% CO2 for an overnight, 23 nL of compounds dissolved in DMSO, positive controls or DMSO only was transferred to the assay plate by a Pintool station (Kalypsys, San Diego, CA). The assay plates were incubated at 37 C and 5% CO2 for 5 hr. One uL of LiveBLAzer B/G FRET substrate (Life Technologies) was added using a Flying Reagent Dispenser (Aurora Discovery, San Diego, CA) and the plates were incubated at room temperature for 1.5 hr. Fluorescence intensity (405 nm excitation, 460 nm and 530 nm emissions) was measured using an Envision plate reader (PerkinElmer, Shelton, CT). For cytotoxicity, 3 ul/well of CellTiter-Glo reagent was added into the assay plates using an FRD. After 30 min incubation at room temperature, the luminescence intensity was measured using a ViewLux plate reader (PerkinElmer).
Potency is read from the fitted curve at half-maximal effect.

Row | Structure (SMILES) | Potency | activity, negative = cytotoxic
1 | C1=Cc2cccc3cccc1c23 | inactive | –
2 | CC(C)(C)c1ccccc1O | inactive | –
3 | Nc1ccc(Cl)cc1N | inactive | –
4 | Nc1ccc(-c2ccc(N)c(N)c2)cc1N | inactive | –
5 | O=P(Oc1ccccc1)(Oc1ccccc1)Oc1ccccc1 | inactive | –
6 | Cc1ccccc1[N+](=O)[O-] | inactive | –
7 | C[C@]12CCC(=O)C(O)=C1CC[C@@H]1[C@@H]2CC[C@]2(C)C(=O)CC[C@@H]12 | inactive | –
8 | COc1ccc(C(CN(C)C)C2(O)CCCCC2)cc1 (stereo not given) | – | 3.59% (inactive)
9 | CC(O)CCO (stereo not given) | inactive | –
10 | COP(=O)(OC)OC | inactive | –
11 | CC(C)=CC1C(C(=O)OCc2coc(Cc3ccccc3)c2)C1(C)C (stereo not given) | inactive | –
12 | CCOC(=O)C(C)OC(=O)c1cc(Oc2ccc(C(F)(F)F)cc2Cl)ccc1[N+](=O)[O-] (stereo not given) | inactive | –
13 | COP(=S)(OC)Oc1cc(Cl)c(Cl)cc1Cl | – | 3.61% (inactive)
14 | CCN(CC)N=O | inactive | –
15 | CCCCCc1cc(O)cc(O)c1 | inactive | –
16 | Nc1c(Cl)cc([N+](=O)[O-])cc1Cl | inactive | –
17 | CC(C)Oc1cc(-n2nc(C(C)(C)C)oc2=O)c(Cl)cc1Cl | inactive | –
18 | Nc1ccncc1 | inactive | –
19 | Cc1ccc(OP(=O)(Oc2ccc(C)cc2)Oc2ccc(C)cc2)cc1 | inactive | –
20 | COc1ccc(C=O)cc1 | inactive | –

Row | Structure (SMILES) | Potency | activity, negative = cytotoxic
21 | O=C(Nc1ccc(Br)cc1)c1cc(Br)cc(Br)c1O | 13.8 µM (active) and 49 µM (active) | –
22 | CNC(=O)Oc1cccc2c1OC(C)(C)O2 | – | -2.78% [at 78.8 µM] (inactive)
23 | ClC1C(Cl)C(Cl)C(Cl)C(Cl)C1Cl (stereo not given) | 55.4 µM (active) and inactive | –
24 | NNC(N)=S | inactive | –
25 | CN(C)C(=O)Nc1ccc(Cl)cc1 | inactive | –
26 | Cc1cccc(N)c1N | inactive | –
27 | C#C[C@]1(O)CC[C@H]2[C@@H]3CCC4=CC(=O)CC[C@]4(C)[C@H]3CC[C@@]21C | inactive | –
28 | CCCCOCCOP(=O)(OCCOCCCC)OCCOCCCC | inactive | –
29 | CCCCN(CC)c1c([N+](=O)[O-])cc(C(F)(F)F)cc1[N+](=O)[O-] | inactive | –
30 | CCCCCCCCCCCOC(=O)c1ccccc1C(=O)OCCCCCCCCCCC | inactive | –
31 | Oc1c(Cl)c(Cl)c(Cl)c(Cl)c1Cl | – | 4.02% (inactive)
32 | Cc1c(COC(=O)[C@@H]2[C@H](/C=C(\Cl)C(F)(F)F)C2(C)C)cccc1-c1ccccc1 | inactive | –
33 | CCOc1cc(C=O)ccc1O | inactive | –
34 | NCc1cccnc1 | – | -1.19% (inactive)
35 | Cc1cc(C)cc(C)c1 | inactive | –
36 | CCC(C)c1ccc(O)cc1 (stereo not given) | inactive | –
37 | Oc1cc(Cl)c(Cl)cc1Cl | inactive | –
38 | CCCCCCCCOC(=O)c1ccccc1C(=O)OCCCCCCCC | inactive | –
39 | O=C(NC(=O)c1c(F)cccc1F)Nc1ccc(Cl)cc1 | inactive | –
40 | Cc1ccc2c(c1N)C(=O)c1ccccc1C2=O | inactive | –

From PubChem BioAssay (Tox21)
